Activity calls are given as the source filed them. The calls were made as follows: active = hit-call score of the fitted dose curve at least 0.9, where 1 is the maximum; inactive = score below 0.9.

A word on the AC50: it is the midpoint of the concentration-response curve, whichever way the signal moves.

Myc proto-oncogene protein (Homo sapiens), sequence (P01106 whole entry, looked up): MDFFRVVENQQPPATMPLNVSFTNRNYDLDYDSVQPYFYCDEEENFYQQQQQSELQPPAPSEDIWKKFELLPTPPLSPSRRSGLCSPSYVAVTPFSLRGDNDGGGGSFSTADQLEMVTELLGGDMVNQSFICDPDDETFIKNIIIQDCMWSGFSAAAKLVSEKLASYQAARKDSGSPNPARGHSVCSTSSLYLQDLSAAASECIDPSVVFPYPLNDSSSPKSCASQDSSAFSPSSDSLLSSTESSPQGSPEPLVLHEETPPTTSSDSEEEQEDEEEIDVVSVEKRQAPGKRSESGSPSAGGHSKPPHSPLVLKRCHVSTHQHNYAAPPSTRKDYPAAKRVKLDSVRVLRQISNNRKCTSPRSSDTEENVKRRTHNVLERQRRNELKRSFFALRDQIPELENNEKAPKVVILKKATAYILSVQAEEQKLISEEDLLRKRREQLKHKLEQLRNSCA

In one assay the target is Myc proto-oncogene protein (Homo sapiens) (UniProt P01106). The experiment in a line: ATG_Myc_CIS: Attagene CIS-FACTORIAL HepG2 Assay for human Myelocytomatosis (Myc) Proto-Oncogene Transcription Factor (AID 2282990). Particulars: HepG2, Attagene cis-reporter transcription factor activity; actives raise or lower the signal. The procedure, abridged:
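Cells of the HepG2 human liver line bear multiple cis-driven reporter transcription units. Reporter mRNA after 24 h exposure is reverse-transcribed, amplified, labelled and resolved by capillary electrophoresis, with gain- or loss-of-signal fitting relative to DMSO.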
As to `OCCCc1cccnc1`, the call was inactive.
Regarding `OC(O)C(F)(F)C(F)(F)F`, the call was inactive.
Take `Brc1nc2ccccc2s1`: the outcome was inactive.
Consider `N#Cc1ccccc1O`, for which the compound was classed as inactive.
With `COC(F)(C(F)F)C(F)(F)F` (stereo not given), the call was inactive.
As for `Nc1cccnc1N`, the call was inactive.
For the compound `CC(C)(C)c1cc(CCC(=O)OCC(COC(=O)CCc2cc(C(C)(C)C)c(O)c(C(C)(C)C)c2)(COC(=O)CCc2cc(C(C)(C)C)c(O)c(C(C)(C)C)c2)COC(=O)CCc2cc(C(C)(C)C)c(O)c(C(C)(C)C)c2)cc(C(C)(C)C)c1O`, the compound was called inactive.
With `Nc1c(Br)cc([N+](=O)[O-])cc1Br`, the outcome was inactive.
Turning to `OCCCCC(F)(F)C(F)(F)C(F)(F)C(F)(F)F`, the compound was called inactive.
With `CCC(Cc1c(I)cc(I)c(N)c1I)C(=O)O` (stereo not given), the AC50 is 148 µM (active).
For the compound `CCC/C=C/CO`, the result was inactive.
As to `CCOCN(C(=O)CS(=O)(=O)O)c1c(C)cccc1CC`, the compound was classed as inactive.
Take `O=C(Cl)c1ccc(Cl)cc1Cl`: the outcome was inactive.
With `C[C@]12CC[C@H]3C(=CCc4cc(O)ccc43)[C@@H]1CCC2=O`, the result was inactive.
Regarding `O=C1C=CC(=O)N1c1ccc(Cc2ccc(N3C(=O)C=CC3=O)cc2)cc1`, the compound was classed as inactive.
In the case of `CN(N=O)C(=O)N[C@@H]1[C@@H](O)[C@H](O)[C@@H](CO)O[C@@H]1O`, the compound was called inactive.
`O=C1c2c(O)ccc(Nc3ccc(CCO)cc3)c2C(=O)c2c([N+](=O)[O-])ccc(O)c21`: the result was inactive.
Take `Nc1cc([N+](=O)[O-])cc(Cl)c1O`: the compound was classed as inactive.
In the case of `CC(=O)CCC(C)C`, the outcome was inactive.
For the compound `CCOC(=O)CC(=O)C(F)(F)C(F)(F)F`, the compound was classed as inactive.
Consider `O=S(=O)(O)CCC(F)(F)C(F)(F)C(F)(F)C(F)(F)F`, for which the call was inactive.
As to `CC(C)=CCCC(C)O` (stereo not given), the call was inactive.
For `CCc1cc(Cc2cc(CC)c(N)c(CC)c2)cc(CC)c1N`, the AC50 was 57.3 µM (active).
With `CCN=c1cc2oc3cc(NCC)c(C)cc3c(-c3ccccc3C(=O)OCC)c-2cc1C`, the compound was classed as inactive.
Take `Cc1ccc2c(c1)OCC(=O)CO2`: the call was inactive.
On the same count and under the same terms, the result for `CCn1c2ccccc2c2ccccc21` reads “inactive”; that for `CCCCCCCCn1sc(Cl)c(Cl)c1=O`, “inactive”; that for `O=S(=O)(O)c1ccc(Cl)cc1`, “inactive”.
`Cc1ccc(S(=O)(=O)C(I)I)cc1`: the AC50 was 8.6 µM (active).
Regarding `CC(=O)c1ccccc1N`, the compound was classed as inactive.
Turning to `NC(=O)C(F)(F)C(F)(F)C(F)(F)F`, the compound was classed as inactive.
Regarding `Cc1cnccn1`, the call was inactive.
Regarding `CSc1ccc(O)cc1C`, the compound was classed as inactive.
Take `CN(C)C(C)(C)CO`: the result was inactive.
`COCCC(=O)OC`: the result was inactive.
For the compound `C=C(C)CCCC`, the outcome was inactive.
In the case of `CCOC(=O)CCC(C)=O`, the compound was called inactive.
In the case of `Cc1ccc([N+](=O)[O-])c(C)c1`, the compound was called inactive.

Tested on in a further assay: not listed separately
Nature of the assay: ATG_NF_kB_CIS: Attagene CIS-FACTORIAL HepG2 Assay for human Nuclear Factor Kappa B (NF-kB) (AID 2282991). Particulars: HepG2 Attagene cis-factorial NF-kB reporter mRNA; actives raise or lower the signal. Put shortly: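 Endpoint from a 52-component multiplexed HepG2 reporter panel: cis-regulated transcription units transiently transfected, 24 h dosing, reporter mRNA quantified by RT-PCR and capillary electrophoresis, scored as increase or decrease against DMSO.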
As for `OCCCc1cccnc1`, the outcome was inactive.
Consider `OC(O)C(F)(F)C(F)(F)F`, for which the AC50 is 127 µM (active).
For `N#Cc1ccccc1O`, the compound was classed as inactive.
Regarding `COC(F)(C(F)F)C(F)(F)F` (stereo not given), the compound was called inactive.
On to `Nc1cccnc1N`, for which the outcome was inactive.
In the case of `CC(C)(C)c1cc(CCC(=O)OCC(COC(=O)CCc2cc(C(C)(C)C)c(O)c(C(C)(C)C)c2)(COC(=O)CCc2cc(C(C)(C)C)c(O)c(C(C)(C)C)c2)COC(=O)CCc2cc(C(C)(C)C)c(O)c(C(C)(C)C)c2)cc(C(C)(C)C)c1O`, the outcome was inactive.
Same read-out and setting: the entry for `Nc1c(Br)cc([N+](=O)[O-])cc1Br` is “inactive”; for `OCCCCC(F)(F)C(F)(F)C(F)(F)C(F)(F)F` it is “inactive”.
In the case of `CCC(Cc1c(I)cc(I)c(N)c1I)C(=O)O` (stereo not given), the result was inactive.
Still for that read-out and setting: the entry for `CCOCN(C(=O)CS(=O)(=O)O)c1c(C)cccc1CC` is “inactive”.
For the compound `O=C(Cl)c1ccc(Cl)cc1Cl`, the result was inactive.
As for `O=C1C=CC(=O)N1c1ccc(Cc2ccc(N3C(=O)C=CC3=O)cc2)cc1`, the AC50 is 11.2 µM (active).
Consider `Nc1cc([N+](=O)[O-])cc(Cl)c1O`, for which the call was inactive.
As for `CC(=O)CCC(C)C`, the result was inactive.
Consider `CCOC(=O)CC(=O)C(F)(F)C(F)(F)F`, for which the compound was classed as inactive.
In the case of `O=S(=O)(O)CCC(F)(F)C(F)(F)C(F)(F)C(F)(F)F`, the call was inactive.
On to `CC(C)=CCCC(C)O` (stereo not given), for which the result was inactive.
For `CCc1cc(Cc2cc(CC)c(N)c(CC)c2)cc(CC)c1N`, the result was inactive.
`CCN=c1cc2oc3cc(NCC)c(C)cc3c(-c3ccccc3C(=O)OCC)c-2cc1C`: the call was inactive.
Take `Cc1ccc2c(c1)OCC(=O)CO2`: the result was inactive.
The same measure, in the same setting: the entry for `CCn1c2ccccc2c2ccccc21` is “inactive”; for `CCCCCCCCn1sc(Cl)c(Cl)c1=O` it is “inactive”.
For the compound `Cc1ccc(S(=O)(=O)C(I)I)cc1`, the AC50 is 19.5 µM (active).
In the case of `CC(=O)c1ccccc1N`, the compound was classed as inactive.
Turning to `NC(=O)C(F)(F)C(F)(F)C(F)(F)F`, the result was inactive.
Consider `Cc1cnccn1`, for which the compound was called inactive.
Consider `CSc1ccc(O)cc1C`, for which the result was inactive.
For the compound `CN(C)C(C)(C)CO`, the outcome was inactive.
Take `COCCC(=O)OC`: the outcome was inactive.
As for `C=C(C)CCCC`, the compound was called inactive.
With `CCOC(=O)CCC(C)=O`, the call was inactive.

Tested on in the next assay: not listed separately
Nature of the assay: ATG_NRF2_ARE_CIS: Attagene CIS-FACTORIAL HepG2 Assay for human Nuclear Factor Erythroid 2 Related Factor 2 (NFR2) response to Antioxidant Response Elements (ARE) (AID 2282992).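 As to AC50: reporter mRNA level measured by RT-PCR and capillary electrophoresis fluorescence.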 Particulars: HepG2 Attagene ARE/NRF2 reporter, transcription factor activity; actives raise or lower the signal. Put shortly:
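HepG2 cells transiently transfected with multiplexed cis-regulated reporter transcription units measure endogenous transcription factor activity. Reporter mRNA at 24 h is quantified by RT-PCR, fluorescent labelling and capillary electrophoresis, with bidirectional fitting relative to DMSO.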
Regarding `Brc1nc2ccccc2s1`, the AC50 is 23.6 µM (active).
Turning to `CCC/C=C/CO`, the compound was called inactive.
On the same count and under the same terms, the result for `C[C@]12CC[C@H]3C(=CCc4cc(O)ccc43)[C@@H]1CCC2=O` reads “inactive”; that for `CN(N=O)C(=O)N[C@@H]1[C@@H](O)[C@H](O)[C@@H](CO)O[C@@H]1O`, “inactive”.
`O=C1c2c(O)ccc(Nc3ccc(CCO)cc3)c2C(=O)c2c([N+](=O)[O-])ccc(O)c21`: the AC50 is 6.59 µM (active).
On to `O=S(=O)(O)c1ccc(Cl)cc1`, for which the compound was called inactive.

(Values after PubChem BioAssay (EPA / NIEHS).)
